The target in assay [1] is Cellular tumor antigen p53 (Homo sapiens) (UniProt P04637). Description: TOX21_p53_BLA_p4_ratio: Tox21 HCT-116 p53 Agonism Beta-lactamase Assay, Ratio, Phase 4 (AID 2283601). The essentials: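 Signal is the blue/green (460nm/530nm) ratio of cleaved versus uncleaved CCF4-AM substrate, read after 2 h substrate loading. Cells were HCT116 carrying the p53-responsive beta-lactamase reporter, dosed 16 h at 37C, 5% CO2; CellTiter-Glo measured in parallel.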

The nature of assay [2]: Tanguay_ZF_120hpf_MORT_legacy: (Legacy) Oregon State University Tanguay Lab 120 Hour Post-fertilization zebrafish Assay for Mortality (AID 2283633). The essentials: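 5D WT zebrafish, chorion removed 4 hpf; 1 embryo/well from 6 hpf; static exposure to 120 hpf, 28C, dark, sealed. Final DMSO 0.64%. Readout: binary mortality, brightfield, 24 + 120 hpf; DMSO as negative control.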

A short description of assay [3]: Tanguay_ZF_120hpf_YSE_legacy: (Legacy) Oregon State University Tanguay Lab 120 Hour Post-fertilization zebrafish Assay for Yolk Sac Edema (AID 2283634).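 For AC50: actives raise the incidence of yolk sac edema above the DMSO baseline.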 The essentials: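 Dechorionate (pronase, 4 hpf) → place one 6 hpf embryo per well → static compound exposure, sealed and foil-covered, 28C, to 120 hpf → record yolk sac edema as present or absent. Final DMSO 0.64%.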

Assay [4] can be described thus: Tanguay_ZF_120hpf_AXIS_legacy: (Legacy) Oregon State University Tanguay Lab 120 Hour Post-fertilization zebrafish Assay for Body Axis Malformation (AID 2283635).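 For AC50: potency for an increased fraction of larvae scored with body axis malformation.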 The gist of the method:
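Chorion is removed with pronase at 4 hpf, then single 6 hpf embryos are dosed (final DMSO 0.64%) and held statically at 28C in sealed, foil-covered plates. At 120 hpf body axis malformation is recorded as present or absent.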

Assay [5] can be described thus: Tanguay_ZF_120hpf_EYE_legacy: (Legacy) Oregon State University Tanguay Lab 120 Hour Post-fertilization zebrafish Assay for Eye Malformation (AID 2283636). The essentials: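 Read-out is binary presence or absence of eye malformation, scored by brightfield microscopy at 120 hpf. Single larvae were exposed from 6 hpf in embryo medium containing 0.64% DMSO, with DMSO as baseline.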

A short description of assay [6]: Tanguay_ZF_120hpf_SNOU_legacy: (Legacy) Oregon State University Tanguay Lab 120 Hour Post-fertilization zebrafish Assay for Snout Malformation (AID 2283637). The gist of the method:
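Snout malformation read as a yes/no call on brightfield images of 120 hpf larvae (Tropical 5D strain). Static exposure began at 6 hpf on dechorionated embryos in 0.64% DMSO, with gain of signal analysed versus DMSO controls.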

A short description of assay [7]: Tanguay_ZF_120hpf_OTIC_legacy: (Legacy) Oregon State University Tanguay Lab 120 Hour Post-fertilization zebrafish Assay for Otic Vesicle Malformation (AID 2283639). The essentials: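 Otic vesicle malformation is read as a yes/no morphology call at 120 hpf. Exposure is static at 28C with 0.64% (vol/vol) DMSO; embryos that die are excluded from non-mortality endpoints.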

Assay [8] is described as follows: Tanguay_ZF_120hpf_PE_legacy: (Legacy) Oregon State University Tanguay Lab 120 Hour Post-fertilization zebrafish Assay for Pericardial Edema (AID 2283640).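 For AC50: potency for increased incidence of pericardial edema versus DMSO baseline.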 The gist of the method: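 Embryos from wild-type 5D adults were staged, then dosed in 0.64% DMSO. They were kept sealed in the dark at 28C until 120 hpf. Pericardial edema was then recorded as present or absent.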

A short description of assay [9]: Tanguay_ZF_120hpf_BRAI_legacy: (Legacy) Oregon State University Tanguay Lab 120 Hour Post-fertilization zebrafish Assay for Brain Malformation (AID 2283641). The essentials:
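Wild-type 5D larvae, static waterborne exposure to 120 hpf, 28C, 0.64% v/v DMSO. Brightfield scoring of brain defects, binary; dead embryos excluded. Positive ctrl 5uM trimethyltin chloride.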

The nature of assay [10]: Tanguay_ZF_120hpf_SOMI_legacy: (Legacy) Oregon State University Tanguay Lab 120 Hour Post-fertilization zebrafish Assay for Somite Malformation (AID 2283647). The gist of the method: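 Read-out: presence or absence of somite malformation in 120 hpf larvae, gain-of-signal relative to DMSO baseline. Embryos lacked chorion (pronase, 4 hpf) and were exposed statically from 6 hpf at 28C; dead larvae not scored.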

A short description of assay [11]: Tanguay_ZF_120hpf_PFIN_legacy: (Legacy) Oregon State University Tanguay Lab 120 Hour Post-fertilization zebrafish Assay for Pectoral Fin Malformation (AID 2283648).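 Note: each larva judged yes or no for fin defect by brightfield with dead larvae skipped.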 The gist of the method: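 5D WT zebrafish; pronase dechorionation 4 hpf; 1 embryo/well at 6 hpf; static exposure to 120 hpf, 28C, sealed, foil-covered; final DMSO 0.64% v/v; 5 uM trimethyltin chloride positive control; fin defect scored yes/no.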

The nature of assay [12]: Tanguay_ZF_120hpf_CFIN_legacy: (Legacy) Oregon State University Tanguay Lab 120 Hour Post-fertilization zebrafish Assay for Caudal Fin Malformation (AID 2283649). The essentials: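 Binary presence or absence of caudal fin malformation at 120 hpf, read by brightfield microscopy, with DMSO as baseline. Larvae came from 5D wild-type embryos exposed statically from 6 hpf at 28C after pronase dechorionation.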

The nature of assay [13]: Tanguay_ZF_120hpf_PIG_legacy: (Legacy) Oregon State University Tanguay Lab 120 Hour Post-fertilization zebrafish Assay for Pigmentation Malformation (AID 2283650). The gist of the method: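 Pronase dechorionation at 4 hpf; embryos plated at 6 hpf, one per well; static exposure, sealed and foil-covered, 28C, to 120 hpf; pigmentation read by brightfield, binary; DMSO 0.64% baseline, 5uM trimethyltin chloride positive control.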

Assay [14] in a line: Tanguay_ZF_120hpf_SWIM_legacy: (Legacy) Oregon State University Tanguay Lab 120 Hour Post-fertilization zebrafish Assay for Swim Bladder Malformation (AID 2283654).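 Note: swim bladder malformation in each larva scored yes or no under brightfield.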 The gist of the method:
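Embryos lacking chorions were exposed individually and statically to test chemical from 6 to 120 hpf at 28C, with 0.64% DMSO as vehicle. At 120 hpf, swim bladder malformation was recorded as present or absent by brightfield microscopy.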

A short description of assay [15]: Tanguay_ZF_120hpf_TRUN_legacy: (Legacy) Oregon State University Tanguay Lab 120 Hour Post-fertilization zebrafish Assay for Truncated Body (AID 2283655). The gist of the method:
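Truncated body is recorded as a binary endpoint at 120 hpf by brightfield imaging of wild-type 5D larvae. Exposure runs statically from 6 hpf at 28C with 0.64% DMSO; embryos dying earlier are not scored.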

The nature of assay [16]: Tanguay_ZF_120hpf_NC_legacy: (Legacy) Oregon State University Tanguay Lab 120 Hour Post-fertilization zebrafish Assay for Notochord and Tail Malformation (AID 2283656). The essentials: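 Dechorionated 5D zebrafish, 1/well from 6 hpf; static exposure to 120 hpf, 28C, sealed, dark; final DMSO 0.64% v/v. NC scored binary (present/absent); dead embryos not scored. Fit vs DMSO baseline, gain direction.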

A short description of assay [17]: Tanguay_ZF_120hpf_JAW_legacy: (Legacy) Oregon State University Tanguay Lab 120 Hour Post-fertilization zebrafish Assay for Jaw Malformation (AID 2283638). The gist of the method: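 Steps: dechorionate 4 hpf embryos (pronase); plate 1/well at 6 hpf; add test chemical, 0.64% DMSO final; seal, cover, hold at 28C statically to 120 hpf; score jaw defect presence/absence microscopically. Dead embryos not scored.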

Assay [18] can be described thus: Tanguay_ZF_120hpf_CIRC_legacy: (Legacy) Oregon State University Tanguay Lab 120 Hour Post-fertilization zebrafish Assay for Circulatory Malformation (AID 2283651). The gist of the method:
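Using wild-type Tropical 5D zebrafish, we exposed dechorionated embryos from 6 to 120 hpf in embryo medium with 0.64% DMSO. Circulatory defects were scored as present or absent; 5uM trimethyltin chloride served as positive control.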

Read-out in assay [19]: kallikrein-3 (KLK3), KLK3 (gene 354)
Description: LTEA_HepaRG_KLK3: Life Technologies and Expression Analysis (LTEA) Assay for kallikrein-3 (KLK3) using HepaRG (AID 2283652; active = hit-call score of the fitted dose curve at least 0.9, where 1 is the maximum; inactive = score below 0.9). Conditions: mRNA level, 48 h; actives raise or lower the signal. The gist of the method: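 Differentiated human HepaRG cells in serum-free induction medium exposed 48 h in duplicate, eight-point half-log series from 100 uM in 0.5% DMSO. KLK3 mRNA by qRT-PCR, normalised to ACTB, GAPDH, POLR2A; bidirectional fit versus DMSO.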

Read-out in assay [20]: solute carrier (SLC22A6), SLC22A6 (gene 9356)
Description: LTEA_HepaRG_SLC22A6: Life Technologies and Expression Analysis (LTEA) Assay for solute carrier (SLC22A6) using HepaRG (AID 2283653; active = hit-call score of the fitted dose curve at least 0.9, where 1 is the maximum; inactive = score below 0.9). Conditions: mRNA level, 48 h; actives raise or lower the signal. The gist of the method: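 Read-out is SLC22A6 transcript level by qRT-PCR, normalised to three housekeeping genes and fitted for gain or loss relative to 0.5% DMSO vehicle. Human HepaRG cells received chemicals at up to 100 uM for 48 h.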

Results filed as inconclusive are left out. Calls of active or inactive are those of the source. Rule for the calls, unless noted: active = hit-call score of the fitted dose curve at least 0.9, where 1 is the maximum; inconclusive = response in the unintended direction; inactive = score below 0.9.

Chain of Cellular tumor antigen p53 (Homo sapiens) (P04637 whole entry, looked up): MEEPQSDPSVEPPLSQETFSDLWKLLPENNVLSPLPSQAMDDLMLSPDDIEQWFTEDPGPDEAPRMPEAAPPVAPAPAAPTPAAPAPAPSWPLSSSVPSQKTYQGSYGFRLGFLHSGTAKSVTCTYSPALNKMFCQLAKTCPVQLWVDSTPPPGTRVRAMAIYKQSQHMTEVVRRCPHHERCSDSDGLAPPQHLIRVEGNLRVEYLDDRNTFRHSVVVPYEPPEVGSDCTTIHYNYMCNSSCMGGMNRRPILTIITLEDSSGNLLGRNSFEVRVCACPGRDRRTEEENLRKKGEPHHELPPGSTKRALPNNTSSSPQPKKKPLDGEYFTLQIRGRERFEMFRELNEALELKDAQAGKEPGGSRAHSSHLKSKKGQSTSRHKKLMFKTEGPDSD

Turning to `Cc1ccc(N=CN(C)C=Nc2ccc(C)cc2C)c(C)c1`, the result in [1], in assay [2], in assay [3], in assay [4], in assay [5] and in assay [6] was inactive. The outcome in [7], in assay [8], in [9], in assay [10], in assay [11] and in assay [12] was inactive. The compound was called inactive in assay [13], in [14], in assay [15] and in assay [16].

Regarding `COCc1cnc(C2=NC(C)(C(C)C)C(=O)N2)c(C(=O)O)c1` (configuration not stated), the compound was called inactive in assay [2], in assay [3], in assay [5], in [6], in assay [17] and in [8]. In addition, the compound was called inactive in [9], in assay [10], in [11], in [12], in [13] and in [18]. Also, the result in assay [14] and in assay [15] was inactive.

Take `CC(C)(C)C(=O)C(Oc1ccc(Cl)cc1)n1cncn1` (configuration not stated): the AC50 – broadly, the concentration giving half of the maximal activity seen – is 36.8 µM (active) in assay [3], 41.3 µM (active) in [4], 34.8 µM (active) in [6] and 37.5 µM (active) in assay [8]. Besides, the compound was called inactive in [5], in assay [17], in assay [9], in assay [10], in [11] and in [12]. The result in assay [13], in [18], in assay [14], in assay [15] and in [16] was inactive.

Regarding `CC(C)=CC1C(C(=O)OCc2coc(Cc3ccccc3)c2)C1(C)C` (configuration not stated), the compound was called inactive in assay [2], in assay [3], in [4], in assay [5], in assay [6] and in assay [17]. For the same compound, the result in assay [7], in [8], in assay [9], in assay [11], in [12] and in assay [13] was inactive. The result in assay [18] and in assay [14] was inactive.

For the compound `Clc1nc(Cl)nc(Nc2ccccc2Cl)n1`, the result in [1], in [2], in assay [3], in [4], in assay [5] and in assay [17] was inactive. Also, the result in assay [8], in assay [11], in assay [12], in assay [18], in [15] and in [16] was inactive.

For `COc1cc(Cl)c(OC)cc1Cl`, the call in assay [2], in assay [3], in assay [4], in assay [5], in assay [6] and in assay [17] was inactive. The compound was called inactive in assay [7], in assay [8], in assay [9], in assay [10], in assay [11] and in assay [12]. The compound was called inactive in assay [13], in [18], in assay [14] and in assay [16].

As for `Nc1c(Cl)c(F)nc(OCC(=O)O)c1Cl`, the compound was called inactive in [2], in assay [3], in assay [5], in [6], in assay [17] and in assay [7]. For the same compound, the compound was classed as inactive in assay [8], in assay [10], in assay [12], in assay [13], in [18] and in assay [15]. Moreover, in assay [16], the outcome was inactive.

Take `CC(C)N1C(=O)c2ccccc2NS1(=O)=O`: the outcome in assay [1], in assay [2], in [4], in [5], in assay [6] and in assay [17] was inactive. Further, the call in assay [7], in assay [8], in assay [9], in [10], in assay [11] and in assay [18] was inactive. Besides, the compound was called inactive in [14] and in [15].

Turning to `Nc1c(Cl)c(Cl)nc(C(=O)O)c1Cl`, the result in [1], in assay [2], in [17], in assay [7], in assay [8] and in assay [9] was inactive. For the same compound, the result in assay [11], in assay [12], in assay [13], in assay [18], in [19] and in assay [20] was inactive. In addition, in assay [16], the compound was called inactive.

Source of the values: PubChem BioAssay (EPA / NIEHS).
